Earlier results on 48 compounds are cited in PubChem BioAssay AID977610.

The data set can be described thus: PubChem AID 977610. Particulars: PDB protein-ligand complexes, literature Ki.

SMILES strings stand for the structures. Among all 3,600 compounds or so, about 3,600 (100%) were called active. Cut-off not given; nearly all actives show Ki up to about 18000 µM. The set was probably picked from earlier hits. The list shows a part of the results. Square brackets hold non-standard residues; d marks the D form. Peptide text beside a SMILES is read from it. Orn(CH(NH2)2) = NC(N)NCCC[C@H](N)C(=O)O

By Ki is commonly meant the equilibrium dissociation constant of an inhibitor or competing ligand from its target. With `COc1ccc([C@H]2[C@H](O)[C@H](O)[C@H](C)N2C)cc1`, the inhibition constant Ki (protein: alpha-L-fucosidase, PDB entry 4jfs) was 5.4 µM (active). `COc1ccc([C@@H]2N[C@@H](C)[C@@H](O)[C@H]2O)cc1`: under “protein: alpha-L-fucosidase, PDB entry 4jft”, the Ki is 3.5 µM (active). `NC(N=O)NCC[C@H](N)C(=O)O` (stereo partly drawn): the inhibition constant (Ki) (protein: Arginase, PDB entry 4iu1) is 50 µM (active). With `COC(=O)CC[C@H](C[C@H](N)C(=O)O)C(=O)O`, the inhibitory constant (Ki) (protein: Glutamate receptor ionotropic, kainate 3 GluK3 LBD, PDB entry 4nwc) was 1.74 µM (active). Take `CNC(=O)CC[C@H](C[C@H](N)C(=O)O)C(=O)O`: the Ki (protein: Glutamate receptor ionotropic, kainate 3 GluK3 LBD, PDB entry 4nwd) is 3.96 µM (active). In the case of `CCCCCCCCCCCCCCCCCCCC(=O)NCCO`, under “protein: FATTY ACID-BINDING PROTEIN, EPIDERMAL, PDB entry 4azp”, the Ki was 1.26 µM (active). Take `CCC(CC)[C@H](NC(C)=O)[C@@H]1[C@H](O)[C@@H](C(=O)O)C[C@H]1NC(N)N`: under “protein: Human Sialidase Neu2, PDB entry 2f10”, the inhibitory constant (Ki) is 330 µM (active). Turning to `CC(=O)c1ccc2c(c1)OCCO2`, the Ki (protein: PDE10A2, PDB entry 4lm3) was 1200 µM (active).

For the compound `OCc1ccc2c(c1)OCCO2`, the inhibition constant (Ki) (protein: PDE10A2, PDB entry 4lm2) was 940 µM (active).

As for `CCCCCCCC/C=C\CCCCCCC[C@H](O)c1nnc(-c2ccccn2)o1`, the Ki (protein: Humanized Variant of Fatty Acid Amide Hydrolase (L192F, F194Y, A377T, S435N, I491V, V495M), PDB entry 3k84) was 0.003 µM (active). In the case of `Cc1ccnc(N)c1[N+](=O)[O-]`, the Ki (protein: PDE10A2, PDB entry 4mrz) is 300 µM (active).

In the case of `O=C(O)C(O)C(=O)O`, the Ki (protein: Mandelate racemase, PDB entry 4m6u) is 1800 µM (active).

Take `Nc1c(CC(=O)O)cccc1C(=O)c1ccc(Br)cc1`: the Ki (protein: E. coli sliding clamp, DNA polymerase III subunit beta, PDB entry 4mjq) is 193 µM (active). `C[C@H](NC(=O)[C@H](C)NC(=O)[C@H](Cc1ccccc1)NC(=O)[C@H](CO)NC(=O)[C@H](CCCNC(N)N)NC(=O)[C@@H]1CCCN1)C(=O)O` (H-P[Orn(CH(NH2)2)]SFAA-OH): the Ki (protein: LSD1-CoREST complex, PDB entry 3zn0) is 10.7 µM (active). Turning to `CC(C)C[C@H](NC(=O)[C@H](CCCNC(N)N)NC(=O)[C@@H]1CCCN1)C(=O)N[C@@H](Cc1ccc(O)cc1)C(=O)N[C@@H](CC(C)C)C(=O)N[C@H](C(=O)O)C(C)C` (H-P[Orn(CH(NH2)2)]LYLV-OH), the inhibition constant Ki (protein: LSD1-CoREST complex, PDB entry 3zn1) was 29.1 µM (active).

In the case of `CC(C)C[C@H](NC(=O)[C@H](Cc1ccccc1)NC(=O)[C@H](CO)NC(=O)[C@H](CCCNC(N)N)NC(=O)[C@@H]1CCCN1)C(=O)N[C@H](C(=O)O)C(C)C` (H-P[Orn(CH(NH2)2)]SFLV-OH), where the note is “protein: LSD1-CoREST complex, PDB entry 3zmt”, the Ki is 28.4 µM (active). On to `CC(C)[C@H](NC(=O)[C@H](C)NC(=O)[C@H](Cc1ccccc1)NC(=O)[C@H](CO)NC(=O)[C@H](CCCNC(N)N)NC(=O)[C@@H]1CCCN1)C(=O)O` (H-P[Orn(CH(NH2)2)]SFAV-OH), for which, where the note is “protein: LSD1-CoREST complex, PDB entry 3zmz”, the Ki was 18 µM (active).

As for `CCCCCC[C@H]([C@H](C)O)n1cnc2c(N)ncnc21`, the Ki (protein: Bos taurus Adenosine deaminase (ADA), PDB entry 2z7g) was 0.00113 µM (active). Regarding `COC(=O)N[C@H](C(=O)NN(CCC[C@@]1(O)Cc2ccc(cc2)C/C=C\CNC(=O)[C@H](C(C)C)NC1=O)Cc1ccc([C@H]2C=CCS2)cc1)C(C)(C)C`, the inhibition constant (Ki) (protein: HIV-1 protease, PDB entry 4cpx) was 0.017 µM (active). For `COC(=O)N[C@H](C(=O)NN(CCC[C@@]1(O)Cc2ccc(cc2)C/C=C\CNC(=O)[C@H](C(C)C)NC1=O)Cc1ccc(-c2cccnc2)cc1)C(C)(C)C`, the Ki (protein: HIV-1 protease, PDB entry 4cpt) was 0.02 µM (active). `COC(=O)N[C@H](C(=O)NN(CCC[C@@]1(O)Cc2ccc(cc2)C/C=C\CNC(=O)[C@H](C(C)C)NC1=O)Cc1ccc(-c2ccncc2)cc1)C(C)(C)C`: the Ki (protein: HIV-1 protease, PDB entry 4cps) was 0.0054 µM (active). On to `O=C(CCc1ccc(-c2ccccc2)cc1)N[C@@H]1O[C@H](CO)[C@@H](O)[C@H](O)[C@H]1O`, for which, where the note is “protein: Glycogen phosphorylase, muscle form, PDB entry 4mhs”, the Ki is 5.14 µM (active).

For the compound `CC(C)c1ccc(C[C@@H](C)C(=O)N[C@@H]2O[C@H](CO)[C@@H](O)[C@H](O)[C@H]2O)cc1`, the Ki (protein: Glycogen phosphorylase, muscle form, PDB entry 4mi3) was 75.3 µM (active). Take `Cc1ccc(C(=O)NC(=O)N[C@@H]2O[C@H](CO)[C@@H](O)[C@H](O)[C@H]2O)cc1`: the inhibition constant (Ki) (protein: Oryctolagus cuniculus Glycogen Phosphorylase, PDB entry 2qlm) is 2.3 µM (active).

Turning to `CC(C)c1ccc(CCC(=O)N[C@@H]2O[C@H](CO)[C@@H](O)[C@H](O)[C@H]2O)cc1`, the Ki (protein: Glycogen phosphorylase, muscle form, PDB entry 4mic) was 4.98 µM (active). `CC[B]O`: the inhibitory constant (Ki) (protein: pure Acyl-homoserine lactone acylase PvdQ, PDB entry 4wks) is 2000 µM (active). `Cc1nn(C)cc1-c1ccn[nH]1`: the inhibition constant (Ki) (protein: Catechol O-methyltransferase COMT, PDB entry 4p58) was 25 µM (active). Turning to `CC(C)S[C@@H]1O[C@H](CO)[C@H](O)[C@H](O)[C@H]1O`, where the note is “protein: Putative lipoprotein BT2192, PDB entry 4oue”, the inhibition constant Ki was 500 µM (active). With `NCC1CCC(C(=O)N[C@@H](Cc2ccccc2)c2nc(-c3ccc4c(N)n[nH]c4c3)c(Cl)[nH]2)CC1` (stereo partly drawn), the inhibitory constant (Ki) (protein: Coagulation factor XI FXIa, PDB entry 4ty7) is 0.0003 µM (active).

As for `NCC1CCC(C(=O)N[C@@H](Cc2ccccc2)c2ncc(-c3ccc(C(N)=O)cc3)[nH]2)CC1` (stereo partly drawn), for the setting “protein: Coagulation factor XI FXIa, PDB entry 4ty6”, the Ki is 0.03 µM (active). Turning to `N#CCC(=O)N1CCC[C@@H](n2[nH]nc3cnc4nccc4c32)C1`, the Ki (protein: Tyrosine-protein kinase JAK1, PDB entry 4i5c) was 0.0015 µM (active). For `O=C(O)C(=O)Nc1ccc(C[C@@H](c2nc3ccccc3o2)S(=O)(=O)Nc2ccc(F)cc2)cc1`, the inhibitory constant (Ki) (protein: Tyrosine-protein phosphatase non-receptor type 1, PDB entry 4i8n) is 35 µM (active).

Consider `O=c1[nH]c(=O)n([C@@H]2O[C@H](CO)[C@@H](O)[C@H](O)[C@H]2O)cc1Cl`, for which, where the note is “protein: Glycogen phosphorylase, muscle form, PDB entry 3t3e”, the inhibitory constant (Ki) is 1.02 µM (active).

Take `O=c1[nH]c(=O)n([C@@H]2O[C@H](CO)[C@@H](O)[C@H](O)[C@H]2O)cc1C(F)(F)F`: the Ki (protein: Glycogen phosphorylase, muscle form, PDB entry 3t3i) was 17 µM (active). For `O=c1[nH]c(=O)n([C@@H]2O[C@H](CO)[C@@H](O)[C@H](O)[C@H]2O)cc1Br`, where the note is “protein: Glycogen phosphorylase, muscle form, PDB entry 3t3g”, the Ki was 3.27 µM (active).

Consider `O=c1[nH]c(=O)n([C@@H]2O[C@H](CO)[C@@H](O)[C@H](O)[C@H]2O)cc1I`, for which the Ki (protein: Glycogen phosphorylase, muscle form, PDB entry 3t3h) is 1.94 µM (active). `OC[C@@H]1[C@@H](O)[C@H](O)[C@@H](O)[C@@H]1NCC1CCCCC1`: the inhibitory constant (Ki) (protein: Raucaffricine Glucosidase, PDB entry 3zj6) was 0.22 µM (active).

Consider `COCCCC[C@@H](NOCCN)c1ccc(C(F)(F)F)cc1`, for which the inhibition constant Ki (protein: Transporter(delta13 mutant), PDB entry 4mm9) was 2.07 µM (active). In the case of `O=[N+]([O-])c1ccccc1S[C@@H]1O[C@H](CO)[C@H](O)[C@H](O)[C@H]1O`, the inhibition constant Ki (protein: Putative lipoprotein BT2192, PDB entry 4ozo) was 147 µM (active). `COc1cc2c(c(OC)c1)[C@@H]1[C@H]3CCC[C@@H](C(=O)N1CC2)N3C(=O)C(=O)c1cc(OC)c(OC)c(OC)c1`: the inhibitory constant (Ki) (protein: Peptidyl-prolyl cis-trans isomerase FKBP5 (A19T mutation), PDB entry 4jfi) is 18.1 µM (active). As for `COc1cc(Cc2cnc(N)nc2N)cc(/C=C/C(=O)N2NCc3ccccc3[C@@H]2c2ccccc2)c1OC`, the inhibition constant Ki (protein: Dihydrofolate reductase, PDB entry 4elb) was 0.005 µM (active). `COc1cc(Cc2cnc(N)nc2N)cc(/C=C/C(=O)N2NCc3ccccc3[C@@H]2CC(C)C)c1OC`: under “protein: Dihydrofolate reductase, PDB entry 4elg”, the Ki is 0.0069 µM (active).

Consider `COc1cc(Cc2cnc(N)nc2N)cc(/C=C/C(=O)N2NCc3ccccc3[C@H]2CC(C)C)c1OC`, for which the inhibitory constant (Ki) (protein: Dihydrofolate reductase, PDB entry 4elh) is 0.0082 µM (active). For `COc1cc(Cc2cnc(N)nc2N)cc(/C=C/C(=O)N2N=Cc3ccccc3[C@@H]2C(C)C)c1OC`, the inhibition constant (Ki) (protein: Dihydrofolate reductase, PDB entry 4ele) is 0.0132 µM (active). On to `COc1cc(Cc2cnc(N)nc2N)cc(/C=C/C(=O)N2NCc3ccccc3[C@@H]2CCC(F)(F)F)c1OC`, for which, under “protein: Dihydrofolate reductase, PDB entry 4elf”, the inhibition constant Ki was 0.0094 µM (active). Consider `CCCCCCCCCCCCCB(O)O`, for which the inhibition constant (Ki) (protein: Acyl-homoserine lactone acylase PvdQ subunit beta, PDB entry 4m1j) was 0.0002 µM (active). For the compound `Cc1cc(N)ccc1O`, the Ki (protein: PDE10A2, PDB entry 4llp) was 16 µM (active). Regarding `O=C(O)c1ccccc1C(=O)NCc1c(Cl)cccc1Sc1ccc(Cl)cc1Cl`, the Ki (protein: Dehydrosqualene synthase, PDB entry 3tfp) is 0.34 µM (active).
